Compounds without any hit were thinned out: in the full panel of roughly 79,000, 15% have a hit. The source made the active and inactive calls. No stated cut-off is given here; in the data, active means growth inhibition above about 70%; inactive means the rest.
Assays:
[1] = NCI Yeast Anticancer Drug Screen. Data for the mlh1 strain (AID 171);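 further: 0% = growth of vehicle-treated control cultures of the same strain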; conditions: S. cerevisiae mlh1 strain growth inhibition, active compounds read high
In short: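 Yeast carrying a defined genetic alteration in DNA damage repair or cell cycle control were exposed to test compounds. Growth inhibition was measured relative to vehicle-treated controls.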

[2] = NCI Yeast Anticancer Drug Screen. Data for the sgs1 strain (AID 173);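 further: 0% = growth of vehicle-only control cultures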; conditions: S. cerevisiae sgs1 mutant, active compounds read high
In short: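 Yeast mutant strains carrying defined defects in DNA damage repair or cell cycle control were exposed to test compounds. Growth inhibition was scored against vehicle-treated controls.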

[3] = NCI Yeast Anticancer Drug Screen. Data for the mlh1 rad18 strain (AID 175); conditions: S. cerevisiae mlh1 rad18 strain growth inhibition, active compounds read high
In short: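 Growth inhibition of the yeast strain was measured after compound exposure and expressed relative to vehicle-treated controls. The strain carries defined defects in DNA damage repair.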

[4] = NCI Yeast Anticancer Drug Screen. Data for the rad18 strain (AID 177); conditions: S. cerevisiae rad18 mutant growth inhibition, active compounds read high
In short: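 Yeast carrying a defined DNA damage repair alteration were exposed to compounds. Growth inhibition was expressed relative to vehicle-treated controls.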

[5] = NCI Yeast Anticancer Drug Screen. Data for the rad52 strain (AID 147);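 further: 0% = growth of vehicle-treated control cultures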; conditions: S. cerevisiae rad52 mutant growth inhibition, active compounds read high
In short: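 Yeast strain carrying a DNA damage repair alteration was exposed to test compounds. Growth inhibition was measured relative to vehicle-treated controls.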

[6] = NCI Yeast Anticancer Drug Screen. Data for the wt1 strain (AID 149);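 further: 0% = growth of vehicle-treated wt1 cultures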; conditions: S. cerevisiae wt1 strain (SPY 50644) growth inhibition, active compounds read high
In short: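 The wt1 strain was treated with compounds, and growth was compared with vehicle-treated cultures to give inhibition.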

[7] = NCI Yeast Anticancer Drug Screen. Data for the rad50EPP+ strain (AID 151);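 further: 0% = growth of vehicle-treated control cultures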; conditions: S. cerevisiae rad50 mutant strain, active compounds read high
In short: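 Yeast strain carrying rad50 alteration (rad50EPP+) exposed to compounds; growth inhibition measured relative to vehicle-treated controls.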

[8] = NCI Yeast Anticancer Drug Screen. Data for the mgt1 strain (AID 153); conditions: S. cerevisiae mgt1 mutant growth inhibition, active compounds read high
In short: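 Yeast mgt1 strain (DNA repair/cell-cycle alteration panel) exposed to compounds; growth inhibition measured relative to vehicle-treated controls.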

[9] = NCI Yeast Anticancer Drug Screen. Data for the rad50 strain (AID 155);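 further: 0% = growth of vehicle-only cultures of the same strain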; conditions: S. cerevisiae rad50 strain growth inhibition, active compounds read high
In short: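 Cells are treated with compound, grown, and their growth is then scored against vehicle-only cultures of the same repair-deficient yeast strain.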

[10] = NCI Yeast Anticancer Drug Screen. Data for the mec2-1 strain (AID 157); conditions: S. cerevisiae mec2-1 strain, active compounds read high
In short: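 mec2-1 yeast strain, carrying an alteration in DNA damage repair or cell cycle control, was exposed to compounds; growth inhibition was measured relative to vehicle-treated controls.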

[11] = NCI Yeast Anticancer Drug Screen. Data for the rad14 strain (AID 159);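 further: 0% = growth of vehicle-treated control cultures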; conditions: S. cerevisiae rad14 strain growth inhibition, active compounds read high
In short: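 Readout: yeast growth inhibition, referenced to vehicle-only cultures. Strain bears a defined alteration in DNA damage repair.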

[12] = NCI Yeast Anticancer Drug Screen. Data for the CLN2oe strain (AID 163);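 further: 0% = growth of vehicle-only control cultures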; conditions: S. cerevisiae CLN2oe strain, active compounds read high
In short: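 Yeast cells carrying a defined cell-cycle control alteration were exposed to test compounds. Growth inhibition was scored against vehicle-treated control cultures.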

[13] = NCI Yeast Anticancer Drug Screen. Data for the cln2 rad14 strain (AID 165);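 further: 0% = growth equal to vehicle treated cultures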; conditions: S. cerevisiae cln2 rad14 strain, active compounds read high
In short: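 Yeast carrying cln2 and rad14 alterations (cell cycle control and DNA damage repair) were exposed to compounds. Growth inhibition was measured against vehicle-treated controls.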

[14] = NCI Yeast Anticancer Drug Screen. Data for the wt2 strain (AID 169);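 further: 0% = growth of vehicle-treated yeast cultures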; conditions: S. cerevisiae wt2 strain growth inhibition, active compounds read high
In short: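 Yeast cells were exposed to test compounds, and growth inhibition was measured relative to vehicle-treated controls.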

[15] = NCI Yeast Anticancer Drug Screen. Data for the sgs1 mgt1 strain (AID 161);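 further: 0% = growth of cultures given vehicle only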; conditions: S. cerevisiae sgs1 mgt1 strain, active compounds read high
In short: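 Growth of a repair-deficient yeast mutant was monitored after compound treatment and expressed as inhibition relative to vehicle-treated cultures.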

[16] = NCI Yeast Anticancer Drug Screen. Data for the bub3 strain (AID 167); conditions: S. cerevisiae bub3 mutant strain, active compounds read high
In short: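 Part of a panel of yeast mutants defective in DNA damage repair or cell cycle regulation. Each strain is grown with compound, and inhibition is calculated relative to solvent-treated cultures.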

[17] = at 5.0 µM (retest, dose inferred, filed as 0.5)
[18] = at 50.0 µM (retest, dose inferred, filed as 5.0)

Measured: growth inhibition

CC1=C(C)Cc2c(O)ccc(O)c2C1
active: [3]; [18] 99% | [3]; at 50.0 µM 93.2% | [4]; at 100.0 µM 93%
inactive: [1]; at 1.2 µM -1% | [1]; at 3.7 µM 5% | [1]; at 11.0 µM 12% | [1]; at 33.0 µM 6% | [1]; at 100.0 µM 44% | [2]; at 1.2 µM -21% | [2]; at 3.7 µM -5% | [2]; at 11.0 µM -9% | [2]; at 33.0 µM 7% | [2]; at 100.0 µM 67% | [3]; [17] 52% | [4]; at 1.2 µM 0% | [4]; at 3.7 µM 10% | [4]; at 11.0 µM 18% | [4]; at 33.0 µM 14%

Cc1cc2c(cc1C(=O)CCC(=O)O)CC1(C2)Cc2cc(C)c(C(=O)CCC(=O)O)cc2C1
inactive: [5]; at 1.2 µM 3% | [5]; at 3.7 µM 6% | [5]; at 11.0 µM 11% | [5]; at 33.0 µM 25% | [5]; at 100.0 µM 47% | [6]; at 1.2 µM 3% | [6]; at 3.7 µM 4% | [6]; at 11.0 µM 12% | [6]; at 33.0 µM 21% | [6]; at 100.0 µM 35% | [7]; at 1.2 µM 1% | [7]; at 3.7 µM 0% | [7]; at 11.0 µM 8% | [7]; at 33.0 µM 15% | [7]; at 100.0 µM 30% | [8]; at 1.2 µM 2% | [8]; at 3.7 µM 6% | [8]; at 11.0 µM 12% | [8]; at 33.0 µM 36% | [8]; at 100.0 µM 42% | [9]; at 1.2 µM 3% | [9]; at 3.7 µM 2% | [9]; [17] 13% | [9]; at 11.0 µM 9% | [9]; at 33.0 µM 21% | [9]; [18] 36% | [9]; at 50.0 µM 56.5% | [9]; at 100.0 µM 42% | [10]; at 1.2 µM -2% | [10]; at 3.7 µM 1% | [10]; [17] -4% | [10]; at 11.0 µM 12% | [10]; at 33.0 µM 26% | [10]; [18] 14% | [10]; at 50.0 µM 31.5% | [10]; at 100.0 µM 56% | [11]; at 1.2 µM -1% | [11]; at 3.7 µM 2% | [11]; at 11.0 µM 8% | [11]; at 33.0 µM 22% | [11]; at 100.0 µM 44% | [12]; at 1.2 µM -5% | [12]; at 3.7 µM 2% | [12]; at 11.0 µM 14% | [12]; at 33.0 µM 27% | [12]; at 100.0 µM 41% | [13]; [17] 16% | [13]; [18] 47% | [13]; at 50.0 µM 38.4% | [14]; at 1.2 µM 0% | [14]; at 3.7 µM 2% | [14]; at 11.0 µM 10% | [14]; at 33.0 µM 26% | [14]; at 100.0 µM 46% | [1]; at 1.2 µM 5% | [1]; at 3.7 µM 5% | [1]; at 11.0 µM 14% | [1]; at 33.0 µM 27% | [1]; at 100.0 µM 50% | [2]; at 1.2 µM 2% | [2]; at 3.7 µM 7% | [2]; at 11.0 µM 14% | [2]; at 33.0 µM 33% | [2]; at 100.0 µM 69% | [3]; [17] -1% | [3]; at 50.0 µM 67.8% | [4]; at 1.2 µM 1% | [4]; at 3.7 µM 1% | [4]; at 11.0 µM -3% | [4]; at 33.0 µM 22% | [4]; at 100.0 µM 63%
active: [3]; [18] 70%

C[C@H](CCC(=O)NN)[C@H]1CC[C@H]2[C@@H]3CC[C@@H]4C[C@H](O)CC[C@]4(C)[C@H]3CC[C@]12C
active: [16]; [18] 73% | [16]; at 50.0 µM 89.2% | [3]; at 50.0 µM 92.2%
inactive: [5]; at 1.2 µM -2% | [5]; at 3.7 µM 0% | [5]; at 11.0 µM 0% | [5]; at 33.0 µM 6% | [5]; at 100.0 µM 10% | [6]; at 1.2 µM 1% | [6]; at 3.7 µM 0% | [6]; at 11.0 µM 0% | [6]; at 33.0 µM 0% | [6]; at 100.0 µM 3% | [7]; at 1.2 µM 0% | [7]; at 3.7 µM 4% | [7]; at 11.0 µM 4% | [7]; at 33.0 µM 6% | [7]; at 100.0 µM 18% | [9]; at 1.2 µM 1% | [9]; at 3.7 µM 1% | [9]; [17] 12% | [9]; at 11.0 µM 9% | [9]; at 33.0 µM -1% | [9]; [18] 45% | [9]; at 50.0 µM 60% | [9]; at 100.0 µM 5% | [10]; at 1.2 µM 3% | [10]; at 3.7 µM 3% | [10]; [17] 0% | [10]; at 11.0 µM 3% | [10]; at 33.0 µM 5% | [10]; [18] 7% | [10]; at 50.0 µM 40.2% | [10]; at 100.0 µM 17% | [11]; at 1.2 µM 0% | [11]; at 3.7 µM -3% | [11]; at 11.0 µM 0% | [11]; at 33.0 µM -5% | [11]; at 100.0 µM 12% | [15]; [17] 3% | [15]; [18] 51% | [15]; at 50.0 µM 35.3% | [12]; at 1.2 µM -4% | [12]; at 3.7 µM 2% | [12]; at 11.0 µM 5% | [12]; at 33.0 µM 2% | [12]; at 100.0 µM 16% | [13]; [17] -4% | [13]; [18] 54% | [13]; at 50.0 µM 54.4% | [16]; at 1.2 µM -3% | [16]; at 3.7 µM 1% | [16]; [17] -18% | [16]; at 11.0 µM 8% | [16]; at 33.0 µM 1% | [16]; at 100.0 µM -3% | [14]; at 1.2 µM -2% | [14]; at 3.7 µM -2% | [14]; at 11.0 µM -2% | [14]; at 33.0 µM -1% | [14]; at 100.0 µM 2% | [1]; at 1.2 µM 3% | [1]; at 3.7 µM 2% | [1]; at 11.0 µM 2% | [1]; at 33.0 µM -14% | [1]; at 100.0 µM 4% | [2]; at 1.2 µM 2% | [2]; at 3.7 µM 3% | [2]; at 11.0 µM 4% | [2]; at 33.0 µM 4% | [2]; at 100.0 µM 6% | [3]; [17] 21% | [3]; [18] 44% | [4]; at 1.2 µM -5% | [4]; at 3.7 µM -4% | [4]; at 11.0 µM 5% | [4]; at 33.0 µM 0% | [4]; at 100.0 µM 3%

Reference: PubChem BioAssay (NCI)
